The values below come from PubChem BioAssay.

Results filed as inconclusive are left out. Calls of active or inactive are those of the source. Unless noted, how the calls were made is not given here.

Assay [1] is described as follows: GFP-Q80 aggregate reduction, neuronal-like cells, cell-based, NGF-treated PC12, GFPQ80 (AID 1614).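 Further: lower means fewer inclusions and 0 means no inclusions at all.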 As to conditions: PC12 NGF-treated GFP-polyQ80 inclusion reduction.
For assay [2], the target named is NAD(+) hydrolase SARM1 (Homo sapiens) (UniProt Q6SZW1). Put plainly: blocking NAD cleavage by SARM1 SAM-TIR – cell lysate, NAD-Glo luminescence (AID 1508614;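 active means compound whose remaining NAD level is above about 45 nM, limit read from the data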). The conditions noted are these: SAM-TIR HEK293T lysate NADase, at 1 µM, stronger effect = higher value.
Sequence of NAD(+) hydrolase SARM1 (Homo sapiens) (Q6SZW1 whole entry, looked up): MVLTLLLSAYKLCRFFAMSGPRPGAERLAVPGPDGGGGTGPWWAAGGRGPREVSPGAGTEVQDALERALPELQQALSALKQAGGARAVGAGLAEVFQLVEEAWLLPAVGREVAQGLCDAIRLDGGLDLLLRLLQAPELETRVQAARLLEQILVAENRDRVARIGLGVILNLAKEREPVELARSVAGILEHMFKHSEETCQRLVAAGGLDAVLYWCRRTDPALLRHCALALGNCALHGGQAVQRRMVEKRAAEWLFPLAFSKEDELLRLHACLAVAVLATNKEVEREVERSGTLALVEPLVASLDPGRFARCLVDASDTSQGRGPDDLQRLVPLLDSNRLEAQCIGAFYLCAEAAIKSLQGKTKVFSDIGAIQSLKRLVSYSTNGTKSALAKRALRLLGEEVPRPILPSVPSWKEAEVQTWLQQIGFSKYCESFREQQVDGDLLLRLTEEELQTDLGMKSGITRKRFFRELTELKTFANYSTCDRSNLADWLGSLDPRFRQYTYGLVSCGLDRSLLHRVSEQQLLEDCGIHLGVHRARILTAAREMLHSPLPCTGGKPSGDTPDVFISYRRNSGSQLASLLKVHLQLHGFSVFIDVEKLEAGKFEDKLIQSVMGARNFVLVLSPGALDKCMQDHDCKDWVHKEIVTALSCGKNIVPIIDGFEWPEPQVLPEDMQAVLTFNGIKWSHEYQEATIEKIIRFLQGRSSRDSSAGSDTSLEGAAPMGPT
Assay [3] in a line: viability loss in pontine glioma line – cell-based, SU-DIPG-XVII, MIPE5.0, CellTiter-Glo, qHTS, dose response (AID 1347060; cut-off not given, nearly all actives have AC50 up to about 26 µM). The conditions noted are these: CellTiter-Glo ATP luminescence. For orientation: In ATP-based viability assays light output follows the ATP content of the culture.
A short description of assay [4]: viability loss in pontine glioma line – cell-based, JHH-DIPG-1, MIPE4.0, CellTiter-Glo, qHTS, dose response (AID 1347062; cut-off not given, nearly all actives have AC50 up to about 27 µM). As to conditions: JHH-DIPG-1 viability, CellTiter-Glo ATP luminescence.
Assay [5] is described as follows: viability loss in pontine glioma line – cell-based, SU-DIPG-XIII, MIPE5.0, CellTiter-Glo, qHTS, dose response (AID 1347064; cut-off not given, nearly all actives have AC50 up to about 23 µM). As to conditions: CellTiter-Glo ATP luminescence.
A short description of assay [6]: viability loss in pontine glioma line – cell-based, SU-DIPG-XXV, MIPE5.0, CellTiter-Glo, qHTS, dose response (AID 1347065; cut-off not given, nearly all actives have AC50 up to about 26 µM;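 further: cells exposed to compound for 48 hours before ATP readout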). As to conditions: CellTiter-Glo ATP luminescence.
Assay [7] can be described thus: growth inhibition of DIPG cells – cell-based, MIPE4.0 library, CellTiter-Glo luminescence, qHTS (AID 1347066; cut-off not given, nearly all actives have AC50 up to about 30 µM;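 further: cells exposed to compound for 48 hours before readout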). The conditions noted are these: SU-DIPG-VI viability, CellTiter-Glo ATP luminescence.
The nature of assay [8]: rescue of PC12 cells from polyQ htt toxicity – LDH release (AID 1610). As to conditions: PC12 mutant huntingtin toxicity, final LDH at 4 uM, stronger effect = lower value. Background: LDH leaks from cells whose membrane has failed.
Assay [9] can be described thus: JHH-DIPG-1 glioma cell viability, MIPE5.0 library, CellTiter-Glo luminescence, qHTS (AID 1347067; cut-off not given, nearly all actives have AC50 up to about 26 µM;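 further: cells exposed to compound for 48 hours before readout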). The conditions noted are these: JHH-DIPG-1 glioma viability, CellTiter-Glo ATP luminescence.
A short description of assay [10]: compounds altering viability of human ES cells (AID 493140).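 Further: cells exposed to compounds for four days before counting.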 As to conditions: human embryonic stem cell survival screen; stronger effect = higher value.
Assay [11] addresses ATP-dependent translocase ABCB1 (Homo sapiens) (UniProt P08183). The assay is described as follows: P-glycoprotein substrate transport blockade – cell-based (AID 377; in the data active means fluorescence slope change above about 50%). As to conditions: MDR1-expressing cells, fluorescent substrate accumulation slope; stronger effect = higher value; concentration not given here.
Assay [12] concerns the target Huntingtin (Homo sapiens) (UniProt P42858). Put plainly: mutant huntingtin aggregation blockers – QA1, dose response (AID 1584). The conditions noted are these: in vitro mutant huntingtin aggregation assay; confirmation test; at 10 µM; stronger effect = lower value.
A short description of assay [13]: blockers of MitoPT in mitochondria (AID 1580). As to conditions: isolated mitochondria, permeability transition inhibition.

Sequence of ATP-dependent translocase ABCB1 (Homo sapiens) (P08183 whole entry, looked up): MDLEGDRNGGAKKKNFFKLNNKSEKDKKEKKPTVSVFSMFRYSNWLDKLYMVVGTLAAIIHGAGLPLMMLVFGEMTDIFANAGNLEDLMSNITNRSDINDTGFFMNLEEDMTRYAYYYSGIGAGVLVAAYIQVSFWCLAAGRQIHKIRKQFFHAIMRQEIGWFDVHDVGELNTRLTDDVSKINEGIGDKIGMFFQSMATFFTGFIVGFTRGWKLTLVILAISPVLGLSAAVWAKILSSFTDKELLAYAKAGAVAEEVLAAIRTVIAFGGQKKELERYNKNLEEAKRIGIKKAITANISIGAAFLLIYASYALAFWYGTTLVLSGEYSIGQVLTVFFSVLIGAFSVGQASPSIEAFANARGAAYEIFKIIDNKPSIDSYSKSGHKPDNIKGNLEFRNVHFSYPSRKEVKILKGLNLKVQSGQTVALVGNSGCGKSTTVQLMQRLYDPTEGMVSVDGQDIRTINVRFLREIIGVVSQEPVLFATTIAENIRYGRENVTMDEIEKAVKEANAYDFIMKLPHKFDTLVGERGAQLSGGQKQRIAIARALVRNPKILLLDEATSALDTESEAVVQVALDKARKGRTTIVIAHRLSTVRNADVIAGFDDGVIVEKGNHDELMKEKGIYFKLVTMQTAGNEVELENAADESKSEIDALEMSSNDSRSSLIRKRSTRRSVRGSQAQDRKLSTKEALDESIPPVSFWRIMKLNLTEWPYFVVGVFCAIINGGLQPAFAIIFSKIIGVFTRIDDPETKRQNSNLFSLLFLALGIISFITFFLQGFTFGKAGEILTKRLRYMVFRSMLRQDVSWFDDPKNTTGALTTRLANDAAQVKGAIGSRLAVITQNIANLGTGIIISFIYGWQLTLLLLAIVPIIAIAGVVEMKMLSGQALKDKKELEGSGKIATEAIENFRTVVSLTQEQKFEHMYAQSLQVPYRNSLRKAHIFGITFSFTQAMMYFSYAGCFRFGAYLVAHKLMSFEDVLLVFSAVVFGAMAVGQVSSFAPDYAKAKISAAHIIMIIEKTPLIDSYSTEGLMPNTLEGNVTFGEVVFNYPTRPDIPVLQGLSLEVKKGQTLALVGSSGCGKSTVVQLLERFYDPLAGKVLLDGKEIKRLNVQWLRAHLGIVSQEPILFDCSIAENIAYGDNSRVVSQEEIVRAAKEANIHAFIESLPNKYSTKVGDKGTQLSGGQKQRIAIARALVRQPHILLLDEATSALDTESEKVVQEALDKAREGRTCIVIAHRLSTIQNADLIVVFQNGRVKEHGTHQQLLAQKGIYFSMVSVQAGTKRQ
Sequence of Huntingtin (Homo sapiens) (P42858 whole entry, looked up): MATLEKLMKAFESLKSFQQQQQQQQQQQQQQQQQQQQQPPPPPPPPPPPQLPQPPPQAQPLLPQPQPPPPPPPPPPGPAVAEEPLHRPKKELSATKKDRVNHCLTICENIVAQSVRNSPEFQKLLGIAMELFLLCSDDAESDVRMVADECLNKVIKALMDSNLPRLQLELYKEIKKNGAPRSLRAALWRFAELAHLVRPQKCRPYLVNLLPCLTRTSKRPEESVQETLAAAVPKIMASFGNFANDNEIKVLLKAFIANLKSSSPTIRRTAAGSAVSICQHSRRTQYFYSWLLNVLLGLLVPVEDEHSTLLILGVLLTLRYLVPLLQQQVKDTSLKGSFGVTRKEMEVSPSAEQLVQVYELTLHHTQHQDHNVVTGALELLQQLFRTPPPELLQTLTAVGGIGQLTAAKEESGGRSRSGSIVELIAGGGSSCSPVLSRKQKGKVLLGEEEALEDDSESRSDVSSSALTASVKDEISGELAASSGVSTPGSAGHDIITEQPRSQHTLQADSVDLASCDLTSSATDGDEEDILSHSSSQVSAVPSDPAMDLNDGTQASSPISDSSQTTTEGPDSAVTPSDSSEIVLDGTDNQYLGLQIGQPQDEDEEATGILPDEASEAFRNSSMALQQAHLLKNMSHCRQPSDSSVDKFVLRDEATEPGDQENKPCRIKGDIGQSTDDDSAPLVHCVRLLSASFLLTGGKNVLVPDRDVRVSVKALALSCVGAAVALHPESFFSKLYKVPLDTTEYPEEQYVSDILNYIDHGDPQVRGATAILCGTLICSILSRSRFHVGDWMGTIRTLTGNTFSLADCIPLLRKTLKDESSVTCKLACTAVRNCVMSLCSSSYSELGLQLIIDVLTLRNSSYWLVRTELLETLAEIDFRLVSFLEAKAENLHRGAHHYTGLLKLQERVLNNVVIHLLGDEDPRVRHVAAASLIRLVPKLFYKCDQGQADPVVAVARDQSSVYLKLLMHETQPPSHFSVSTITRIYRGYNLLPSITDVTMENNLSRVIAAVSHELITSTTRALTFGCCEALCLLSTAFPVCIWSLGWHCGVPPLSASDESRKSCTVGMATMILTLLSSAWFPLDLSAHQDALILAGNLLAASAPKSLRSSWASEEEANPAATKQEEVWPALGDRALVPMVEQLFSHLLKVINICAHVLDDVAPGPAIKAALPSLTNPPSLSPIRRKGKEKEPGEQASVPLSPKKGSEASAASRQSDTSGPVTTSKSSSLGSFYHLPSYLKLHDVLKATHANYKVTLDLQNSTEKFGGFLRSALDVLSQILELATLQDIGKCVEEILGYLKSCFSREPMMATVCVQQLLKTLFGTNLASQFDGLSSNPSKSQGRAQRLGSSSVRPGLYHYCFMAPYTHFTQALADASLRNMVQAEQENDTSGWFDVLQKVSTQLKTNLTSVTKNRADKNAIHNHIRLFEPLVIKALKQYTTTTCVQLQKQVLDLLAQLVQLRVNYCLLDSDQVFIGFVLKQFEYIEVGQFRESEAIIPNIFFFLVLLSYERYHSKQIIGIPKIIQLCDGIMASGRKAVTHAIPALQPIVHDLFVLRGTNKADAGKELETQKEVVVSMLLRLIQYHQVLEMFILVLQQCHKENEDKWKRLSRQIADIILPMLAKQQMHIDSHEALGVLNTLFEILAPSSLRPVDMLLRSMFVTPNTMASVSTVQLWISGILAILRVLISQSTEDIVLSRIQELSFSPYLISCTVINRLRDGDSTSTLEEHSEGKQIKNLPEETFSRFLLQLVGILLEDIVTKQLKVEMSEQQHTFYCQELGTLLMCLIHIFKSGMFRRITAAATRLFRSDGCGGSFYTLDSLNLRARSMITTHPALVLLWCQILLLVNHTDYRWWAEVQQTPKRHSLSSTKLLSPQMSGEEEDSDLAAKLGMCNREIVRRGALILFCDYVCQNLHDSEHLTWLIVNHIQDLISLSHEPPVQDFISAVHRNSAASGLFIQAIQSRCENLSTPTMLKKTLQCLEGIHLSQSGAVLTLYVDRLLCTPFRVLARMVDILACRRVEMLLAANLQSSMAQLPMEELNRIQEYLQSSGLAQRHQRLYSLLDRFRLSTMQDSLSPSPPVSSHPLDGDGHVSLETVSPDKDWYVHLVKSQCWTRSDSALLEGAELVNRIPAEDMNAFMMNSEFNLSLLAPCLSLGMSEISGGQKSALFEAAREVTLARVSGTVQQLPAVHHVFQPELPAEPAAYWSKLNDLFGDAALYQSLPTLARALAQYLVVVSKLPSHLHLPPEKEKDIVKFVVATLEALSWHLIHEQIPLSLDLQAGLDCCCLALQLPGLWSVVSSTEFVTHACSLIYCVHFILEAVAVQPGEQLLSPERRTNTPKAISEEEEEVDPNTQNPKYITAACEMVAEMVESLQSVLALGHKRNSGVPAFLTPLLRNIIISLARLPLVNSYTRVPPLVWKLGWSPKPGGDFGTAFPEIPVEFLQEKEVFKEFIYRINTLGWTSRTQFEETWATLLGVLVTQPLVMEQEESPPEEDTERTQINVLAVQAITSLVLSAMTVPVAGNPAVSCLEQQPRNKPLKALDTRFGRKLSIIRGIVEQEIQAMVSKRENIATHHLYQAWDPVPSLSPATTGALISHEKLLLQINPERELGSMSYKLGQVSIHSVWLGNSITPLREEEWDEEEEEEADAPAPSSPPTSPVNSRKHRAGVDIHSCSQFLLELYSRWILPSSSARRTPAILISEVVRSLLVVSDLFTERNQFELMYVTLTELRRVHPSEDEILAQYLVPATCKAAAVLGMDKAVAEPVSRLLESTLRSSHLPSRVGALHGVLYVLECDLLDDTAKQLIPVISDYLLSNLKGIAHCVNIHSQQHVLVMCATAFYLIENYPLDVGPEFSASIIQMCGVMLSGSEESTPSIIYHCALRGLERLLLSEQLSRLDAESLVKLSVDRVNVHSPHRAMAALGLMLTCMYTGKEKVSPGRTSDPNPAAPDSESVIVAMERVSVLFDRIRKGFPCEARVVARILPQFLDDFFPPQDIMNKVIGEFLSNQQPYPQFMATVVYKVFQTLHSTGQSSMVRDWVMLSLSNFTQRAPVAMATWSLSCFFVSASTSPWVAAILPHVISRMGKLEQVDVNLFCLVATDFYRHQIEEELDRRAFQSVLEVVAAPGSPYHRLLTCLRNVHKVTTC

As to `C=CCN1CC[C@]23c4c5ccc(O)c4OC2C(=O)CC[C@@]3(O)[C@H]1C5` (stereo not given in full), in assay [1], the inclusion score turned out to be 2.

`C[C@@H]1O[C@@H](O[C@H]2C[C@@H](O)[C@]3(CO)C4C(CC[C@]3(O)C2)[C@@]2(O)CC[C@H](C3=CC(=O)OC3)[C@@]2(C)C[C@H]4O)[C@H](O)[C@H](O)[C@H]1O` (stereo not given in full): the inclusion score in [1] came to 2.

In the case of `C[N+](C)(C)CC(=O)[O-]`, the inclusion score in [1] came out at 2.

As for `C[C@]12CCC(=O)C=C1C=CC1C2CC[C@@]2(C)C1CC[C@@]2(O)CCC(=O)O` (stereo not given in full), the remaining NAD in assay [2] is 10 nM (inactive).

Turning to `NC1C[C@H]1c1ccccc1` (stereo not given in full), the inclusion score in assay [1] was 2.

The compound `O=C1CC[C@@]2(O)[C@H]3Cc4ccc(O)c5c4C2(CCN3CC2CC2)[C@H]1O5` showed an inclusion score in assay [1] of 2.

Consider `CC1[C@H](C)OC(=O)CC(O)CC(O)CC(O)CCC(O)C(O)C[C@]2(O)CC(O)C(C(=O)O)C(CC(OC3O[C@H](C)[C@@H](O)[C@H](N)[C@@H]3O)/C=C/C=C/C=C/C=C/CC/C=C/C=C/[C@H](C)[C@H]1O)O2` (stereo not given in full), for which, in [1], the inclusion score turned out to be 2.

With `CNC(C)[C@H](O)c1ccccc1` (stereo not given in full), the remaining NAD in assay [2] was 10 nM (inactive).

In assay [1], `C#CC1(O)CCC2C3CCC4=CC(=O)CCC4(C)C3CCC21C` (stereo not given) registered an inclusion score of 2. Moreover, the call in assay [3], in [4], in assay [5], in assay [6] and in assay [7] was inactive.

With `C=C[C@H]1CN2CC[C@H]1C[C@@H]2[C@H](O)c1ccnc2ccccc12`, the normalised LDH release in [8] amounted to 0.806. The compound also returned an inclusion score in [1] of 2.

`CCN1C[C@@]2(COC)C3[C@@H](OC)[C@H]4[C@@H]1[C@]3(C(OC)C[C@H]2O)C1C[C@@]2(O)[C@H](OC(=O)c3ccccc3)C1[C@]4(OC(C)=O)[C@@H](O)[C@@H]2OC` (stereo not given in full) had an inclusion score in assay [1] of 2.

Consider `Oc1ccc2c3c1OC1[C@@H](O)CC[C@@]4(O)[C@@H](C2)N(CC2CCC2)CC[C@]314` (stereo not given in full), for which, in assay [1], the inclusion score stood at 2.

Regarding `N#CC(O[C@@H]1O[C@H](CO[C@@H]2O[C@H](CO)[C@@H](O)[C@H](O)[C@H]2O)[C@@H](O)[C@H](O)[C@H]1O)c1ccccc1` (stereo not given in full), the inclusion score in [1] was found to be 2. Further, the outcome in assay [5] and in assay [9] was inactive.

As for `c1cncc(C2CCCCN2)c1` (stereo not given), the survival in assay [10] is 6.5 (inactive).

`CC[C@H]1CN2CCC1C[C@@H]2[C@@H](O)c1ccnc2ccc(OC)cc12` (stereo not given in full) yielded an inclusion score in [1] of 2.

`CCC(C)C(=O)O[C@H]1[C@H](O)C2C(CN3CC(C)CCC3[C@@]2(C)O)C2C[C@]34O[C@]5(O)C(OC(=O)C(C)(O)CC)CC[C@@]3(C)C5C(OC(C)=O)[C@@H](OC(C)=O)C4[C@@]21O` (stereo not given in full) returned an inclusion score in assay [1] of 2.

`CS(=N)(=O)CC[C@H](N)C(=O)O` (stereo not given in full): the survival in assay [10] is 9.75 (inactive).

With `COC(=O)C(c1ccccc1)C1CCCCN1` (stereo not given), the remaining NAD in assay [2] was 10 nM (inactive).

As to `CN(C)Cc1c[nH]c2ccccc12`, the fluorescence slope change in assay [11] is 124% (active). Also, the survival in [10] was 7.33 (inactive).

`C=CCN=C=S`: the remaining NAD in assay [2] was 10 nM (inactive).

`C[N+]1(C)CCOC(O)(c2ccc(-c3ccc(C4(O)C[N+](C)(C)CCO4)cc3)cc2)C1` (stereo not given): the fluorescence slope change in assay [11] was 1.8% (inactive). Further, the survival in assay [10] is 3.33 (inactive).

For `C[N+]1(C)C2CCC1CC(OC(=O)C(CO)c1ccccc1)C2` (stereo not given), the survival in assay [10] was 5.08 (inactive).

On to `CC(C)=CCCC1(C)C=Cc2c(O)c3c(c(CC=C(C)C)c2O1)OC12C(=CC4CC1C(C)(C)OC2(C/C=C(/C)C(=O)O)C4=O)C3=O` (stereo not given), for which the aggregation ratio in [12] is 0.274. This compound yielded a normalised LDH release in assay [8] of 0.491.

For the compound `COc1cc2c(cc1O)CC1c3c(cc(O)c(OC)c3-2)CCN1C` (stereo not given), the survival in [10] was 4.08 (inactive).

`NC1=NC(=O)N2CC12` (stereo not given): the remaining NAD in assay [2] is 10 nM (inactive).

What is called EC50 is the concentration at which the effect is half-maximal. For `CCCCC[C@H]1C(=O)O[C@H](C)[C@H](NC(=O)c2cccc(NC=O)c2O)C(=O)O[C@@H](C)[C@@H]1OC(=O)CC(C)C`, in assay [13], the half-maximal effective concentration (EC50) was 300 nM (active).

Compound `CC(=O)OCC1=C(C(=O)O)N2C(=O)[C@@H](NC(=O)CCCC(N)C(=O)O)C2SC1` (stereo not given in full) registered an inclusion score in [1] of 2.

As for `CC(=O)O[C@H]1C[C@H](O[C@H]2[C@@H](O)C[C@H](O[C@H]3[C@@H](O)C[C@H](O[C@H]4CC[C@@]5(C)C(CCC6C5C[C@@H](O)[C@]5(C)[C@@H](C7=CC(=O)OC7)CC[C@]65O)C4)O[C@@H]3C)O[C@@H]2C)O[C@H](C)[C@H]1O[C@@H]1O[C@H](CO)[C@@H](O)[C@H](O)[C@H]1O` (stereo not given in full), the inclusion score in [1] was found to be 3.

As for `O=C1CN=C(c2ccccc2Cl)c2cc([N+](=O)[O-])ccc2N1`, the inclusion score in assay [1] is 2.

Take `CCNC1(c2cccs2)CCCCC1=O` (stereo not given): the survival in assay [10] is 13.6 (inactive). Further, the remaining NAD in assay [2] was 10 nM (inactive).

For the compound `COc1cc2c(c(OC)c1OC)-c1ccc(O)c(=O)cc1C(N)CC2` (stereo not given), the fluorescence slope change in [11] is 63.7% (active). Further, the survival in assay [10] is 6 (inactive).

Regarding `CO[C@H]1[C@H](O)[C@@H](O[C@H]2CC[C@]3(C=O)C4CC[C@]5(C)[C@@H](C6=CC(=O)OC6)CC[C@]5(O)C4CC[C@@H]3C2)O[C@@H](C)[C@@H]1O` (stereo not given in full), in assay [1], the inclusion score came to 0.5.

Turning to `C[N+](C)(C)CC#CCN1CCCC1=O`, the inclusion score in [1] turned out to be 2.

With `c1cncc(C2=NCCC2)c1`, the fluorescence slope change in assay [11] is 24.1% (inactive). Further, the survival in assay [10] is 4.17 (inactive).

On to `C[C@]12N[C@H](Cc3ccccc31)c1ccccc12`, for which, in [11], the fluorescence slope change was 55.9% (active). The survival in assay [10] was 15.6 (inactive).
